PubChem BioAssay (NCI)
Compounds without any hit were thinned out: in the full panel of roughly 79,000, 15% have a hit. A number with no mark means an inactive call. Active and inactive are the calls of the source. Cut-off read from the data, not from the text of the source: active = growth inhibition above about 70%; inactive = the rest.

Columns and labels:
[1] = NCI Yeast Anticancer Drug Screen. Data for the rad50 strain (AID 155);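 note: 0% = growth of vehicle-only cultures of the same strain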; conditions: S. cerevisiae rad50 strain growth inhibition, active compounds read high
Procedure, shortened: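 Inhibition values express reduced yeast growth in compound-treated cultures relative to vehicle-treated controls.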

[2] = NCI Yeast Anticancer Drug Screen. Data for the mec2-1 strain (AID 157); conditions: S. cerevisiae mec2-1 strain, active compounds read high
Procedure, shortened: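 Each compound was tested on mec2-1 yeast, a strain altered in DNA damage repair or cell cycle control. Growth inhibition is reported relative to vehicle.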

[3] = NCI Yeast Anticancer Drug Screen. Data for the sgs1 mgt1 strain (AID 161);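 note: 0% = growth of cultures given vehicle only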; conditions: S. cerevisiae sgs1 mgt1 strain, active compounds read high
Procedure, shortened: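 Inhibition of yeast growth, normalised to vehicle-treated controls, is reported for a strain bearing genetic alterations in DNA damage repair.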

[4] = NCI Yeast Anticancer Drug Screen. Data for the cln2 rad14 strain (AID 165);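 note: 0% = growth equal to vehicle treated cultures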; conditions: S. cerevisiae cln2 rad14 strain, active compounds read high
Procedure, shortened: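 Test compounds were added to cln2 rad14 yeast cultures; inhibition of growth was then determined by comparison with vehicle treatment.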

[5] = NCI Yeast Anticancer Drug Screen. Data for the bub3 strain (AID 167); conditions: S. cerevisiae bub3 mutant strain, active compounds read high
Procedure, shortened: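 Steps: expose the mutant yeast strain to compound; grow alongside vehicle-treated cultures; measure growth; express inhibition against the vehicle cultures.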

[6] = NCI Yeast Anticancer Drug Screen. Data for the mlh1 rad18 strain (AID 175); conditions: S. cerevisiae mlh1 rad18 strain growth inhibition, active compounds read high
Procedure, shortened: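 Inhibition values reflect reduced growth of mutant yeast versus vehicle-treated controls following compound exposure; the mutations affect DNA damage repair.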

[7] = at 5.0 µM (retest, dose inferred, filed as 0.5)
[8] = at 50.0 µM (retest, dose inferred, filed as 5.0)

SMILES | growth inhibition [1, 7] | growth inhibition [1, 8] | growth inhibition ([1]; at 50.0 µM) | growth inhibition [2, 7] | growth inhibition [2, 8] | growth inhibition ([2]; at 50.0 µM) | growth inhibition [3, 7] | growth inhibition [3, 8] | growth inhibition ([3]; at 50.0 µM) | growth inhibition [4, 7] | growth inhibition [4, 8] | growth inhibition ([4]; at 50.0 µM) | growth inhibition [5, 7] | growth inhibition [5, 8] | growth inhibition ([5]; at 50.0 µM) | growth inhibition [6, 7] | growth inhibition [6, 8] | growth inhibition ([6]; at 50.0 µM)
O=C1C=C(Cl)C(=O)C(Cl)=C1Cl | -14% | 99% (active) | 99.2% (active) | 11% | 99% (active) | 99.3% (active) | 12% | 99% (active) | 99.2% (active) | -25% | 91% (active) | 98.7% (active) | 8% | 99% (active) | 99% (active) | 3% | 99% (active) | 98.8% (active)
CCSC1(SCC)C(=O)OC2=C(CCCC2)C1N1CCOCC1 (stereo not given) | 1% | 21% | 34.1% | 2% | 12% | 14.2% | 0% | 18% | 0.35% | -2% | 31% | 34.9% | -4% | 11% | 13.3% | -1% | 24% | 15.6%
C=C1CC(C)(C)C(c2ccccc2)OC1=O (stereo not given) | 1% | 60% | 53% | 7% | 80% (active) | 31.7% | 8% | 98% (active) | 97.1% (active) | -4% | 25% | 5.55% | -7% | 80% (active) | 73.5% (active) | 13% | 87% (active) | 77.8% (active)
CC(O)c1cccnc1 (stereo not given) | 11% | -8% | 65.5% | 10% | 1% | 49.6% | 4% | -1% | 20% | 20% | 41% | 58.1% | -6% | 47% | 28.6% | -9% | 51% | 66%
C=C(C)COc1cc(NC(=S)OC(C)C)ccc1Cl | 16% | 90% (active) | 51.8% | 16% | 93% (active) | 83.8% (active) | 8% | 88% (active) | 90.1% (active) | 6% | 86% (active) | 88.2% (active) | 20% | 93% (active) | 88.3% (active) | 12% | 92% (active) | 83.6% (active)
C=CCCCCCCCCC(=O)CCCCCCCCC=C | 0% | 2% | 7.6% | -2% | 3% | 9.2% | -2% | 0% | -3.35% | 6% | 3% | 58.8% | -1% | 4% | 14% | -4% | 1% | 5.75%
N=C(N)c1ccc(Nc2ccc(C(=N)N)cc2)cc1 | 20% | 5% | 91.2% (active) | 30% | -7% | 86.3% (active) | 19% | 9% | 90% (active) | 1% | 14% | 72.2% (active) | 21% | 56% | 97.8% (active) | 14% | 39% | 91% (active)
CC1SC2(C(=O)Nc3ccc([N+](=O)[O-])cc32)N(c2ccc(Cl)cc2)C1=O (stereo not given) | 7% | 97% (active) | 95.6% (active) | -2% | 97% (active) | 95.7% (active) | -1% | 98% (active) | 79.2% (active) | -1% | 97% (active) | 81.7% (active) | 12% | 98% (active) | 96.2% (active) | 6% | 98% (active) | 93.5% (active)
C1=C(c2ccccc2)SC=C(c2ccccc2)S1 | -5% | -26% | -15.7% | -14% | -16% | 8.75% | -2% | 40% | -0.9% | -9% | -9% | -3.15% | 23% | 47% | 83% (active) | -6% | -8% | -5.45%
COc1cc(F)ccn1 | 2% | 0% | -4.75% | 5% | 4% | -11.4% | 2% | 2% | -12.5% | 1% | 4% | 12.8% | -2% | -4% | 46% | -4% | -3% | -18.2%
